Results filed as inconclusive are left out. The source made the active and inactive calls. The call rests on the fitted dose curve.
Assays:
[1] = qHTS drug screen for cell cycle checkpoint inhibitors in PARPi-resistant BRCA-mutant ovarian cancer cell lines. (AID 1963452); conditions: PEO1/OlaR viability, CellTiter-Glo luminescence, 96 h, stronger effect = lower value
Method in brief: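 PEO1, PEO4 and PEO1/OlaR ovarian cancer cells, 600 per well, exposed 96 h at 37C to a dilution series. Viability read by CellTiter-Glo luminescence, normalized to DMSO and empty wells; activity summarized as Z-AUC.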

[2] = qHTS for identification of novel therapeutic agents for treatment of microphthalmiaassociated transcription factor (MiT) renal cell carcinoma (RCC) (AID 1963991); conditions: CellTiter-Glo, 48 h, stronger effect = lower value;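 further: curves scaled with 100% = DMSO viability and 0% = empty wells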
Method in brief: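 UOK109/UOK124/UOK145 (TFE3 fusions, three partners); 500 cells/well; MIPE v4.0, 1912 cpds, 11 conc.; 48 h, 37 C; CellTiter-Glo, 15 min RT; lum. Norm.: DMSO 100%, empty 0%.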

[3] = measured here: PEO1 parental Z-AUC
[4] = TFE3-RCC UOK109 viability, measured here: UOK109 Z-AUC
[5] = TFE3-RCC viability, measured here: UOK124 Z-AUC
[6] = TFE3-RCC viability, measured here: UOK145 Z-AUC

| Structure (SMILES) | Z-AUC [1] | Z-AUC [1, 3] | Z-AUC ([1]; measured here: PEO4 Z-AUC) | z-score [2, 4] | z-score [2, 5] | z-score [2, 6] |
| --- | --- | --- | --- | --- | --- | --- |
| NC(=O)c1ccc2nc(-c3ccc(Oc4ccc(Cl)cc4)cc3)[nH]c2c1 | -1.56 (inactive) | -1.26 | -1.18 | – | – | – |
| Cc1ccc(/C=N/NC(=O)c2ccccc2Oc2ccccc2)o1 | 0.785 (inactive) | 0.523 | 0.656 | – | – | – |
| N#CC1(c2ccc(NC(=O)c3cccnc3NCc3ccncc3)cc2)CCCC1 | 1.21 (inactive) | 1.37 | 1.27 | – | – | – |
| c1ccc2c(-c3cnn4cc(-c5ccc(N6CCNCC6)cc5)cnc34)ccnc2c1 | -0.163 (inactive) | -0.568 | -0.419 | – | – | – |
| CC(C)(Cc1ccc2ccccc2c1)NC[C@@H](O)COc1cccc(Cl)c1C#N | 0.779 (inactive) | 1.04 | 0.976 | – | – | – |
| CS(=O)c1ccc(-c2nc(-c3ccc(F)cc3)c(-c3ccncc3)[nH]2)cc1 (stereo not drawn) | 0.509 (inactive) | 0.495 | 0.786 | – | – | – |
| O=C(Nc1cc(Cl)cc2c1[nH]c1cnccc12)c1cccnc1 | 0.696 (inactive) | 0.253 | 0.368 | – | – | – |
| CC(C)C(C)C=CC(C)C1CCC2C3=CC=C4CC(O)CCC4(C)C3CCC21C (stereo not drawn) | 1.48 (inactive) | 1.13 | 1.32 | – | – | – |
| NS(=O)(=O)c1ccc(NC2=CC(=O)c3ccccc3C2=O)cc1 | -0.549 (inactive) | -0.888 | -0.629 | – | – | – |
| O=C(CCN1CCN(C(=O)OCc2cc(Cl)cc(Cl)c2)CC1)c1ccc2[nH]c(=O)oc2c1 | 0.428 (inactive) | 0.576 | 0.591 | – | – | – |
| CC1(C)Cc2c(sc(NC(=S)NC(=O)c3ccccc3)c2C(=O)O)CO1 | -0.088 (inactive) | -0.241 | 0.00999 | – | – | – |
| O=c1cc(-c2ccccc2)oc2cc(O)c(O)c(O)c12 | 0.741 (inactive) | 0.629 | 0.577 | – | – | – |
| Cc1ccccc1C(C(=O)NC1CCCCC1)N(C(=O)Cn1ccnc1C)c1cccc(F)c1 (stereo not drawn) | 0.113 (inactive) | 0.941 | 0.654 | 0.6 | 0.139 | 0.682 |
| O=C(Nc1c(Cl)cncc1Cl)c1ccc(OC(F)F)c(OCC2CC2)c1 | 0.0747 (inactive) | 0.551 | 0.508 | -0.715 | 0.259 | 0.585 |
| CC(C)=CC[C@@H](O)C1=CC(=O)c2c(O)ccc(O)c2C1=O | -0.228 (inactive) | -0.402 | -0.229 | – | – | – |
| CC(C)(C)NC(=O)Nc1cccc(Nc2ncc(F)c(NC(C)(C)CO)n2)c1 | -0.707 (inactive) | -1.21 | -1.05 | 1.09 | -0.121 | 0.237 |
| CC1(C)CCC2=C(O1)c1ccccc1C(=O)C2=O | 0.0983 (inactive) | -0.291 | 0.134 | – | – | – |
| O=C1C(Cl)=C(NCCN2CCOCC2)C(=O)c2ncccc21 | -1.13 (inactive) | -1.16 | -1.1 | – | – | – |
| O=C(NCc1ccncc1)C12C[C@H]3C[C@@H](C1)CC(c1ccc(Cl)cc1)(C3)C2 | 0.0323 (inactive) | 0.866 | 0.86 | – | – | – |
| NC(=O)c1cccc(-c2cc(Nc3ccc(OC(F)(F)F)cc3)ncn2)c1 | 1.26 (inactive) | 0.548 | 0.648 | – | – | – |
| O=C(N[C@@H](c1ccccc1)[C@@H]1CCCCN1)c1cccc(C(F)(F)F)c1Cl | 0.7 (inactive) | 0.513 | 0.741 | – | – | – |
| CC(C(=O)O)c1ccc(-c2ccccc2)c(F)c1 (stereo not drawn) | 0.668 (inactive) | 0.939 | 1.4 | – | – | – |

| Structure (SMILES) | Z-AUC [1] | Z-AUC [1, 3] | Z-AUC ([1]; measured here: PEO4 Z-AUC) | z-score [2, 4] | z-score [2, 5] | z-score [2, 6] |
| --- | --- | --- | --- | --- | --- | --- |
| Cc1ccc(F)c(NC(=O)Nc2ccc(-c3cccc4[nH]nc(N)c34)cc2)c1 | 1.25 (inactive) | 1.09 | 1.16 | – | – | – |
| O=c1c(O)c(-c2ccc(O)cc2)oc2cc(O)cc(O)c12 | 0.889 (inactive) | 1.15 | 1.73 | – | – | – |
| C[C@]12CC[C@@H]3c4ccc(O)cc4C[C@@H](CCCCCCCCCS(=O)CCCC(F)(F)C(F)(F)F)[C@H]3[C@H]1CC[C@H]2O (stereo partly drawn) | -0.724 (inactive) | -0.171 | -1.07 | 1.23 | 0.607 | 0.767 |
| COc1ccc2c(Oc3ccc(NC(=O)c4c(C)n(CC(C)(C)O)n(-c5ccccc5)c4=O)cc3F)ccnc2c1 | -0.152 (inactive) | 0.199 | 0.0396 | – | – | – |
| O=c1c(-c2ccc(O)cc2)coc2cc(O)ccc12 | 1.12 (inactive) | 1.51 | 1.78 | 0.875 | 0.542 | 0.636 |
| O=C(NCc1ccccc1)c1csc(Nc2ccncn2)n1 | -0.615 (inactive) | 0.117 | 0.922 | – | – | – |
| COC1CCC(N(C(=O)C2CCC(C)CC2)c2cc(C3=CCCCC3)sc2C(=O)O)CC1 (stereo not drawn) | -0.412 (inactive) | -0.941 | -0.935 | 0.459 | 1.37 | 0.333 |
| O=c1cc(-c2ccccc2)oc2cc(O)cc(O)c12 | 1.05 (inactive) | 1.12 | 1.3 | 0.364 | 0.638 | 0.538 |
| Clc1ccc(C(c2ccc(Cl)cc2)n2cc[n+](CC(OCc3ccc(Cl)cc3Cl)c3ccc(Cl)cc3Cl)c2)cc1 (stereo not drawn) | 0.167 (inactive) | -0.468 | -0.455 | – | – | – |
| COc1ccc(-n2c(C)c([N+](=O)[O-])c3ccc(O)cc32)cc1 | -0.721 (inactive) | -0.631 | -0.862 | 0.538 | 0.575 | 0.643 |
| CC(=O)Nc1ccc([C@H](C)C(=O)Nc2ncc(C(C)C)s2)cc1 | -0.905 (inactive) | -1.74 | -1.22 | – | – | – |
| COc1ccc2cc(-c3nc(-c4ccc(S(C)=O)cc4)[nH]c3-c3ccncc3)ccc2c1 (stereo not drawn) | -0.0857 (inactive) | -0.107 | -0.281 | – | – | – |
| CN1[C@@H]2CCC[C@@H]1CC(NC(=O)c1nn(C)c3ccccc13)C2 (stereo partly drawn) | -0.105 (inactive) | -0.292 | 0.149 | 0.506 | 0.637 | 0.0896 |
| C=C1C(=O)[C@@]23C(CC[C@@H]1[C@H]2O)[C@@]12CO[C@]3(O)[C@@H](O)[C@@H]1C(C)(C)CC[C@@H]2O (stereo partly drawn) | -0.857 (inactive) | -1.05 | -1.08 | – | – | – |
| O=C(O)c1ccc(-c2c[nH]c3ncc(-c4ccccc4)cc23)cc1C1CCCC1 | 0.296 (inactive) | -0.104 | 0.0769 | 1.28 | 0.56 | 0.0409 |
| COc1cc2c(cc1OC)CN(CCc1ccc(NC(=O)c3cc(OC)c(OC)cc3NC(=O)c3cnc4ccccc4c3)cc1)CC2 | 0.969 (inactive) | 1.41 | 1.02 | – | – | – |
| CC1CCC(C(=O)N(c2cc(C#CC(C)(C)C)sc2C(=O)O)C2CCC(O)CC2)CC1 (stereo not drawn) | 0.0164 (inactive) | -0.415 | -0.158 | – | – | – |
| COc1ccc2c(Oc3ccc(NC(=O)c4c(C)n(CC(C)(C)O)n(-c5ccccc5)c4=O)nc3)ccnc2c1 | 0.509 (inactive) | 0.436 | -0.433 | – | – | – |
| c1ccc2c(Cc3c[nH]c4ccccc34)c[nH]c2c1 | 0.829 (inactive) | 0.126 | -0.359 | – | – | – |
| CNC(=O)c1ccc2cc(C3(O)CCn4cncc43)ccc2c1 (stereo not drawn) | -0.914 (inactive) | -0.347 | -0.305 | 0.41 | 0.546 | 0.539 |
| O=c1cc(CN2CCOCC2)occ1OCCCCCSc1ccnc2cc(C(F)(F)F)ccc12 | -0.111 (inactive) | -0.421 | -0.0909 | – | – | – |
| O=C(O)c1cc(O)c2c(c1)C(=O)c1cccc(O)c1C2=O | -0.369 (inactive) | -0.852 | -0.959 | 1.17 | -0.187 | 1.5 |

From PubChem BioAssay (NCATS)
